The record followed here is PubChem BioAssay (NCATS).

Values joined by “and” are separate entries in the source; they are usually repeats but may differ in a detail not shown here. Equal values may be shown once. Records with an inconclusive call do not appear. Values without a mark were called inactive. Active and inactive are the calls of the source. Calls come from the whole dose curve; as a rule, active = well fitted curve in the direction sought with a large enough effect; inconclusive = small, poorly fitted or top-dose-only effect, or another doubt; inactive = no such curve, though single readings can be large; an effect the other way counts as inactive or inconclusive.

Experiment [1] has as its system NIH3T3. Description: Cytotoxic Profiling of Annotated Libraries Using Quantitative High-Throughput Screening (AID 1296008). Note: nearly all actives have a fitted effect of over 60% in size. Particulars: Five cell lines viability, CellTiter-Glo ATP luminescence, 48-72 h; max response: hits give low values. In short, it runs like this:
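Compounds were pin-transferred onto cells and incubated 48 or 72 hr at 37 degree Celsius, 95% humidity. CellTiter-Glo was added, plates sat 10 min at room temperature, then ATP-coupled luminescence was imaged as the viability read-out.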

Experiment [2] concerns HEK293T. Description: qHTS assay to identify novel small-molecules to repurpose for Merkel cell carcinoma treatment (AID 1296009). Note: nearly all actives have a fitted effect of over 60% in size. Note: potency is the fitted concentration of half-maximal effect. Particulars: MCC and control cell lines, CellTiter-Glo viability, 72 h; at 44.8 µM (top of the series) unless noted. The procedure, abridged: (§1)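 Cells exposed to NPC (8-point) and MIPE (11-point) compound dilutions for 72 hr at 37 degree celsius; viability read by CellTiter-Glo luminescence, normalized to no-cell and DMSO in-plate controls.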

The test system of a further experiment is MCC-13. The experiment is described as above. The note with it: MCC and control cell lines, CellTiter-Glo viability, 72 h; series mostly up to 46 µM. In short, it runs like this: as §1
The subject of the next experiment is MCC-26. The description is as above. Particulars: MCC and control cell lines, CellTiter-Glo viability, 72 h; series mostly up to 46 µM. The procedure, abridged:
as §1

In a further experiment the test system is MKL-1. Described as above. The note with it: MCC and control cell lines, CellTiter-Glo viability, 72 h; series mostly up to 46 µM. The procedure, abridged:
as §1

Another experiment deals with MKL-2. The description is as above. The note with it: MCC and control cell lines, CellTiter-Glo viability, 72 h; series mostly up to 46 µM. The procedure, abridged: as §1
A further experiment concerns UISO. The experiment is described as above. The note with it: MCC and control cell lines, CellTiter-Glo viability, 72 h; series mostly up to 46 µM. The procedure, abridged: as §1
For a further experiment, the system named is WaGa. Described as above. The note with it: MCC and control cell lines, CellTiter-Glo viability, 72 h; series mostly up to 46 µM. The procedure, abridged:
as §1

The next experiment concerns C33A. The experiment is described as follows: Primary qHTS to identify gynecologic anti-cancer compounds using libraries of approved drugs and bioactive compounds (AID 1345084). Note: nearly all actives have a fitted effect of over 55% in size. Particulars: Gynecologic cancer cell panel viability, ATPlite luminescence, 48 h; series mostly up to 57.5 µM. In short, it runs like this:
(§2)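 Cells, 1,000 per well, were allowed to settle for 16 h at 37 C before compound addition. Five concentrations were tested for 48 h, and viability was read by ATPlite luminescence after 15 min at room temperature.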

The next experiment deals with CASKI. The description is as above. Particulars: Gynecologic cancer cell panel viability, ATPlite luminescence, 48 h; series mostly up to 57.5 µM. The procedure, abridged: as §2
The subject of another experiment is Es-2. The experiment is described as above. The note with it: Gynecologic cancer cell panel viability, ATPlite luminescence, 48 h; series mostly up to 57.5 µM. The procedure, abridged:
as §2

The test system of another experiment is HeLa. The description is as above. Particulars: Gynecologic cancer cell panel viability, ATPlite luminescence, 48 h; series mostly up to 57.5 µM. The procedure, abridged: as §2
Experiment [3] deals with Hek293T. The description is as above. Particulars: Gynecologic cancer cell panel viability, ATPlite luminescence, 48 h, control line for the selectivity index; series mostly up to 57.5 µM. The procedure, abridged:
as §2

A further experiment deals with JEG-3. The experiment is described as above. The note with it: Gynecologic cancer cell panel viability, ATPlite luminescence, 48 h; series mostly up to 57.5 µM. The procedure, abridged: as §2
The next experiment has as its system OV90. The experiment is described as above. The note with it: Gynecologic cancer cell panel viability, ATPlite luminescence, 48 h; series mostly up to 57.5 µM. In short, it runs like this:
as §2

The test system of the next experiment is PA-1. The description is as above. Particulars: Gynecologic cancer cell panel viability, ATPlite luminescence, 48 h; series mostly up to 57.5 µM. In short, it runs like this:
as §2

The subject of the next experiment is SKOV3. Described as above. Particulars: Gynecologic cancer cell panel viability, ATPlite luminescence, 48 h; series mostly up to 57.5 µM. The procedure, abridged:
as §2

For another experiment, the system named is HACAT. Description: qHTS assay to identify novel small-molecules to repurpose for Merkel cell carcinoma treatment (AID 1296009). Note: nearly all actives have a fitted effect of over 60% in size. Note: potency is the fitted concentration of half-maximal effect. The note with it: MCC and control cell lines, CellTiter-Glo viability, 72 h; at 44.8 µM (top of the series) unless noted. In short, it runs like this: as §1
Experiment [4] relates to NIH3T3. Described as above. Particulars: MCC and control cell lines, CellTiter-Glo viability, 72 h; at 44.8 µM (top of the series) unless noted. The procedure, abridged:
as §1

Another experiment has as its system CAOV3. Description: Primary qHTS to identify gynecologic anti-cancer compounds using libraries of approved drugs and bioactive compounds (AID 1345084). Note: nearly all actives have a fitted effect of over 55% in size. The note with it: Gynecologic cancer cell panel viability, ATPlite luminescence, 48 h; series mostly up to 57.5 µM. The procedure, abridged:
as §2
% is set by controls: 0 for no effect and ±100 for the full control effect.

As for `Cc1ccc2c(n1)Oc1ccc(C(C)C(=O)OCC(=O)N(C)C)cc1C2` (stereo not given), in the experiment with NIH3T3 [1], the max response is -8.07% and -9.75%. In addition, in the experiment with HEK293T [2], the compound was classed as inactive. For the same compound, the Potency result in the experiment with MCC-13, in the experiment on MCC-26, in the experiment with MKL-1, in the experiment with MKL-2, in the experiment with UISO and in the experiment on WaGa was “inactive” in each case. For the same compound, the Potency result with C33A, in the experiment on CASKI, in the experiment on Es-2, in the experiment on HeLa, with Hek293T [3] and in the experiment on JEG-3 was “inactive” in each case. In addition, the Potency entry with OV90, in the experiment on PA-1 and in the experiment with SKOV3 was “inactive” each time.
As for `COc1cc(NC(C)CCCN)c2ncccc2c1` (stereo not given), the outcome with NIH3T3 [1], with HACAT and in the experiment with NIH3T3 [4] was inactive. The Potency is 16.8 µM (active) in the experiment with MCC-13; 2.99 µM (active) with MKL-1; 4.22 µM (active) with MKL-2; 3.35 µM (active) with UISO; 3.76 µM (active) in the experiment with WaGa. Besides, the Potency entry in the experiment on MCC-26, in the experiment with C33A, in the experiment on CASKI, with Es-2, in the experiment with HeLa and with Hek293T [3] was “inactive” in each case. Moreover, the Potency entry with OV90, in the experiment with PA-1 and in the experiment with SKOV3 was “inactive” each time.
For the compound `COc1ccnc2c1CCCCC2S(=O)c1nc2ccccc2[nH]1` (stereo not given), the max response with NIH3T3 [1] is -4.2%. Further, the call with HACAT was inactive. In addition, the Potency entry with MCC-13, in the experiment with MKL-1, with MKL-2, in the experiment with UISO, with WaGa and in the experiment with C33A was “inactive” throughout. In addition, the Potency entry in the experiment with CASKI, with Es-2, in the experiment with HeLa, in the experiment on Hek293T [3], with JEG-3 and with OV90 was “inactive” each time. Also, the Potency entry in the experiment on PA-1 and in the experiment with SKOV3 was “inactive” each time.
With `N=C(N)N`, the call in the experiment with NIH3T3 [1], with HACAT, with HEK293T [2] and in the experiment with NIH3T3 [4] was inactive. In addition, the Potency entry with MCC-13, with MCC-26, in the experiment on MKL-1, in the experiment with MKL-2, in the experiment with UISO and in the experiment with WaGa was “inactive” in each case. Besides, the Potency result in the experiment on C33A, in the experiment with CASKI, in the experiment with Es-2, in the experiment on HeLa, in the experiment on Hek293T [3] and in the experiment on JEG-3 was “inactive” each time. In addition, the Potency entry in the experiment on OV90 and with SKOV3 was “inactive” in each case.
On to `CC(N)C(=O)OC(C)(C)Cc1ccc(Cl)cc1` (stereo not given), for which the max response in the experiment with NIH3T3 [1] was -1.5%. Besides, the result with HACAT was inactive. Also, the Potency result with MCC-13, with MCC-26, with MKL-1, in the experiment with MKL-2, with UISO and in the experiment on WaGa was “inactive” each time. The Potency entry in the experiment with C33A, in the experiment with CAOV3, in the experiment on CASKI, with Es-2, with HeLa and in the experiment on JEG-3 was “inactive” throughout. Also, the Potency entry in the experiment on OV90, in the experiment on PA-1 and with SKOV3 was “inactive” throughout.
For `CN1CC(=O)N/C1=N/C(=O)Nc1cccc(Cl)c1`, the max response with NIH3T3 [1] is -0.466%. Also, the call with HACAT and in the experiment with HEK293T [2] was inactive. Besides, the Potency entry in the experiment on MCC-13, in the experiment on MCC-26, with MKL-1, in the experiment on MKL-2, with UISO and in the experiment on WaGa was “inactive” in each case. Further, the Potency entry in the experiment with C33A, in the experiment with CAOV3, in the experiment with CASKI, in the experiment with Es-2, in the experiment with HeLa and in the experiment on Hek293T [3] was “inactive” each time. In addition, the Potency entry in the experiment with JEG-3, in the experiment on OV90, in the experiment with PA-1 and in the experiment on SKOV3 was “inactive” each time.
On to `C=CCCCCCCCCC(=O)O`, for which the max response in the experiment on NIH3T3 [1] was 0.287%. In the experiment with HEK293T [2], the compound was classed as inactive. Moreover, the Potency result in the experiment on MCC-13, in the experiment with MKL-1, in the experiment with MKL-2, in the experiment with UISO, in the experiment with WaGa and in the experiment with C33A was “inactive” in each case. Besides, the Potency entry with CASKI, with Es-2, with HeLa, in the experiment on Hek293T [3], in the experiment with JEG-3 and in the experiment on OV90 was “inactive” each time. Moreover, the Potency entry with PA-1 and in the experiment on SKOV3 was “inactive” in each case.
